Measured values as given in PMC5700166.

What was measured:
Assay in all cases: protein-binding microarray (PBM); PBM: ~300 nM protein, 6 mM HEPES pH 7.8, 80 mM KCl, 0.5 mM EDTA, 0.5 mM EGTA, 6% glycerol, 35 ng/ul poly-dIdC, 1% milk, 1 h, room temperature; Ap Aiptasia and Nv Nematostella (sea anemones) / Co Capsaspora / Aq Amphimedon (sponge) / Dm Drosophila / Hu human; RHD is the Rel homology domain; high values mean tight binding
Details in all cases: dsDNA, one strand shown
GST-Ap-NF-kB RHD = molecular target: T1, GST-Ap-NF-kB RHD (Exaiptasia pallida (Aiptasia), UniProt A0A913YAJ5 2-422)
T1 sequence: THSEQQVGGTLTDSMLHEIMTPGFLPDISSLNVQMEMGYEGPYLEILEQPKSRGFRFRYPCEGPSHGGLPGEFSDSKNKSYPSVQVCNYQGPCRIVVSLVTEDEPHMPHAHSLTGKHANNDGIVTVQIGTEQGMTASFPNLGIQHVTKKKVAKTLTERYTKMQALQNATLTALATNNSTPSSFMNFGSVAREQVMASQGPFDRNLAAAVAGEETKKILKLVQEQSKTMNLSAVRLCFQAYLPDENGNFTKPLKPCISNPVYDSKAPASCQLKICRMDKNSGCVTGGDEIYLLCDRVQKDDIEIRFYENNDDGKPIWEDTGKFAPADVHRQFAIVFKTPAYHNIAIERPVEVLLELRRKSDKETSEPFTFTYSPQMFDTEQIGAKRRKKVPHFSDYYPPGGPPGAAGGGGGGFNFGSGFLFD

[1] = molecular target: T2, GST-Nv-NF-kB (Cys allele) (Nematostella vectensis, UniProt E5G601 2-411)
T2 sequence: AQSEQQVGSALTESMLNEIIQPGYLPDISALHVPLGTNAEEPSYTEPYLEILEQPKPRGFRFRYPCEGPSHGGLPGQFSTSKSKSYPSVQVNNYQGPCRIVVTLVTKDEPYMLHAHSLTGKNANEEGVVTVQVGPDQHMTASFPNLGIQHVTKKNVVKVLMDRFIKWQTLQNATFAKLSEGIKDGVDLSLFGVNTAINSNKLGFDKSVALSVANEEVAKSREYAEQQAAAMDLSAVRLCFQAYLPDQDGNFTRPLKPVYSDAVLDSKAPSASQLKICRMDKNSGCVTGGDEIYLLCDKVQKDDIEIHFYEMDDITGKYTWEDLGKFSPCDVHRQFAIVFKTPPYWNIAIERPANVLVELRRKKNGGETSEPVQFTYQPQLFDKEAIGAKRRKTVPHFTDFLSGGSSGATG

GST-Co-NF-kB = molecular target: T3, GST-Co-NF-kB (Capsaspora owczarzaki, UniProt F1ARL5 200-546)
T3 sequence: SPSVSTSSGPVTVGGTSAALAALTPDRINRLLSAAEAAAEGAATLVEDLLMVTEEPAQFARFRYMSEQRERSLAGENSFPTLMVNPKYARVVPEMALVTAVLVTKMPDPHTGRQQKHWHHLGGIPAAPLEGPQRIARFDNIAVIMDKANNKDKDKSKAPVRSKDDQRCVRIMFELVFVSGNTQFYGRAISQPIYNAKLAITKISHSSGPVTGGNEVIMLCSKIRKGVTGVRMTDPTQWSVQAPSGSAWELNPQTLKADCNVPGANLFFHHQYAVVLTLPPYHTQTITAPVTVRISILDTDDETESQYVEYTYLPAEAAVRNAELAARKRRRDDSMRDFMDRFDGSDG

GST-Dm-Relish = molecular target: T4, GST-Dm-Relish (Drosophila melanogaster, UniProt Q94527 99-473)
T4 sequence: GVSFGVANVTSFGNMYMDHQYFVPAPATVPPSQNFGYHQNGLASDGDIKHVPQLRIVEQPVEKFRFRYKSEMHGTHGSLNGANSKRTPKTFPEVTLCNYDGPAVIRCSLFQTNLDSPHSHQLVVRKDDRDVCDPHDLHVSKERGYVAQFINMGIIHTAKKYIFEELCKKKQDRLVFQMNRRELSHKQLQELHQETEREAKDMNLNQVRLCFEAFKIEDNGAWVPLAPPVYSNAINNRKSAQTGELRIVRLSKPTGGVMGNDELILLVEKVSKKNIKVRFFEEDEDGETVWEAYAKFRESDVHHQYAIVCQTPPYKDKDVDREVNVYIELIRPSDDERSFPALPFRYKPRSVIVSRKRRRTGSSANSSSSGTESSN

GST-Aq-NF-kB = molecular target: T5, GST-Aq-NF-kB (Amphimedon queenslandica, UniProt A9Y5G7 2-389)
T5 sequence: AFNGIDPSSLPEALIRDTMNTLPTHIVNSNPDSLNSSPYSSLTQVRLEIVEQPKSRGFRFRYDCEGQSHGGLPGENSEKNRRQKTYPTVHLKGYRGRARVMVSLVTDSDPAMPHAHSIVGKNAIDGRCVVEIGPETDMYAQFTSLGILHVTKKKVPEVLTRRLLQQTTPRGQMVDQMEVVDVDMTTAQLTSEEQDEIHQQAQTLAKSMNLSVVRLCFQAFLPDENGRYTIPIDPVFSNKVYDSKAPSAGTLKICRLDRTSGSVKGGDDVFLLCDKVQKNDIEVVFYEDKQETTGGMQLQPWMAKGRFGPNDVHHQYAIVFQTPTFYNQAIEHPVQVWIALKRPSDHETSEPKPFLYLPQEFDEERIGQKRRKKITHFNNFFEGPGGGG

GST-Hu-p50 = GST-Hu-p50 (Homo sapiens, UniProt P19838 7-356)
Chain of GST-Hu-p50 (P19838 7-356): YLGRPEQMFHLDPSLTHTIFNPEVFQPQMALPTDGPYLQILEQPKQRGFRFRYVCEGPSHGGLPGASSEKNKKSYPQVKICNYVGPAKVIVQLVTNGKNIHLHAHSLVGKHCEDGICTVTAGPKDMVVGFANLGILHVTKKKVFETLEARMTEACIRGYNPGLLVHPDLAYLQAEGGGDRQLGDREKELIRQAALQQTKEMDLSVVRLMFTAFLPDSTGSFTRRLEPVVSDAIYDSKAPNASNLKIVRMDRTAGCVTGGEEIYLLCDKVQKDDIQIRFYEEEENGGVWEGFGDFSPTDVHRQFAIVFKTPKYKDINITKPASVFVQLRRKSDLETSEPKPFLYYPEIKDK

Sequence	binding signal (GST-Ap-NF-kB RHD) [z-score]	binding signal [1] [z-score]	binding signal (GST-Co-NF-kB) [z-score]	binding signal (GST-Dm-Relish) [z-score]	binding signal (GST-Aq-NF-kB) [z-score]	binding signal (GST-Hu-p50) [z-score]
CCGATTAACATCAAGGAGTCCCCTGATGTTAATCGGGTCTTGATTCGCTTGACGCTGCTG	7.69	5.61	3.12	8.59	5.54	5.86
CCGATTAACATCAGAAAAATCCCTGATGTTAATCGGGTCTTGATTCGCTTGACGCTGCTG	5.42	6.84	2.27	9.03	7.2	5.46
CCGATTAACATCAAAAAGCCCCGTGATGTTAATCGGGTCTTGATTCGCTTGACGCTGCTG	6.52	8.2	1.43	8.47	7.21	6.06
CCGATTAACATCAAGGGGGGAACTGATGTTAATCGGGTCTTGATTCGCTTGACGCTGCTG	6.46	5.69	7.52	3.7	5.19	5.52
CCGATTAACATCACTAAACCCCCTGATGTTAATCGGGTCTTGATTCGCTTGACGCTGCTG	6.72	4.83	3.32	7.51	4.92	6.25
CCGATTAACATCAGGGGATATAATGATGTTAATCGGGTCTTGATTCGCTTGACGCTGCTG	5.05	4.66	4.01	3.82	3.39	4.28
CCGATTAACATCAAGAAAATCCCTGATGTTAATCGGGTCTTGATTCGCTTGACGCTGCTG	5.56	5.43	2.27	6.64	5.58	4.6
CCGATTAACATCAGGGATGCCCCTGATGTTAATCGGGTCTTGATTCGCTTGACGCTGCTG	6.96	8.09	1.84	9.08	8.39	5.89
CCGATTAACATCAGGGGGGAGACTGATGTTAATCGGGTCTTGATTCGCTTGACGCTGCTG	5.88	4.78	6.95	3.61	4.79	6.44
CCGATTAACATCAAAAAAACCCTTGATGTTAATCGGGTCTTGATTCGCTTGACGCTGCTG	4.62	5.48	1.11	6.8	6.78	5.45
CCGATTAACATCAGAAACCCCCATGATGTTAATCGGGTCTTGATTCGCTTGACGCTGCTG	7.61	6.32	2.76	8.35	5.97	6.52
CCGATTAACATCAAACGTTCCCCTGATGTTAATCGGGTCTTGATTCGCTTGACGCTGCTG	5.26	5.7	6.66	3.29	4.66	4.03
